Test results as given in the supplement of paper PMC12645437, “Orthogonal IMiD-Degron Pairs Induce Selective Protein Degradation in Cells” (ACS Chemical Biology, 2025).
Whole data set: some 8,300 sequences, median “log2 fold change of degron read counts, EGFP-low vs EGFP+ sorted cells (limma voom), compound-induced degradation” near -1.1, cut for the highest 2% near 3.2. Shown is part of a subset that was picked to be rich in the highest values.

T1: CRBN, Q96SW2
T1 chain: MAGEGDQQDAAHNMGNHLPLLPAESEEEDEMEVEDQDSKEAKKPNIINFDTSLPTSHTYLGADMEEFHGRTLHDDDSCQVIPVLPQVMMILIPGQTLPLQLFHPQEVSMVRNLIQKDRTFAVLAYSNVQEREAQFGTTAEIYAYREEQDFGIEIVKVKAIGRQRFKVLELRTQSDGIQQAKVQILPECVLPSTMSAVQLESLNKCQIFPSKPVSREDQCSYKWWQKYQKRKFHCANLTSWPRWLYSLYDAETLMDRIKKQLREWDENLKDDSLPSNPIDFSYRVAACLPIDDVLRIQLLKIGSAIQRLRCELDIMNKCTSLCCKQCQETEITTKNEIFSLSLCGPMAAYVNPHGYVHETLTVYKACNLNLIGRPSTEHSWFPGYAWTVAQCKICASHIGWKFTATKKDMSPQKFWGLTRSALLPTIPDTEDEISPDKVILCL

B1: 46F_47M_49E_50Q_52G_53A_54Y_55F_67L_, Q9UKT9 (peptide)
chain: FMCEQCGAYFTQKGNLLRHIKL
B2: 46L_47T_49E_50I_52G_53F_54I_55C_67L_, Q9UKT9 (peptide)
chain: LTCEICGFICTQKGNLLRHIKL
B3: 46F_47K_49D_50V_52G_53A_54P_55F_67L_, Q9UKT9 (peptide)
chain: FKCDVCGAPFTQKGNLLRHIKL
B4: 46F_47W_49D_50V_52G_53A_54R_55F_67L_, Q9UKT9 (peptide)
chain: FWCDVCGARFTQKGNLLRHIKL
B5: 46F_47H_49D_50V_52G_53A_54R_55F_67L_, Q9UKT9 (peptide)
chain: FHCDVCGARFTQKGNLLRHIKL
B6: 46F_47V_49D_50V_52G_53A_54R_55F_67L_, Q9UKT9 (peptide)
chain: FVCDVCGARFTQKGNLLRHIKL
B7: 46F_47F_49D_50V_52G_53A_54R_55F_67L_, Q9UKT9 (peptide)
chain: FFCDVCGARFTQKGNLLRHIKL
B8: 46F_47M_49D_50V_52G_53A_54R_55F_67L_, Q9UKT9 (peptide)
chain: FMCDVCGARFTQKGNLLRHIKL
B9: 46F_47L_49D_50V_52G_53A_54R_55F_67L_, Q9UKT9 (peptide)
chain: FLCDVCGARFTQKGNLLRHIKL
B10: 46F_47G_49D_50V_52G_53A_54R_55F_67L_, Q9UKT9 (peptide)
chain: FGCDVCGARFTQKGNLLRHIKL
B11: 46F_47D_49D_50V_52G_53A_54R_55F_67L_, Q9UKT9 (peptide)
chain: FDCDVCGARFTQKGNLLRHIKL
B12: 46F_47Y_49D_50V_52G_53A_54R_55F_67L_, Q9UKT9 (peptide)
chain: FYCDVCGARFTQKGNLLRHIKL
B13: 46F_47C_49D_50Q_52G_53A_54V_55F_67L_, Q9UKT9 (peptide)
chain: FCCDQCGAVFTQKGNLLRHIKL
B14: 46F_47E_49D_50V_52G_53A_54H_55F_67L_, Q9UKT9 (peptide)
chain: FECDVCGAHFTQKGNLLRHIKL
B15: 46F_47E_49P_50Q_52G_53A_54P_55F_67L_, Q9UKT9 (peptide)
chain: FECPQCGAPFTQKGNLLRHIKL
B16: 46F_47M_49N_50Q_52G_53A_54K_55F_67L_, Q9UKT9 (peptide)
chain: FMCNQCGAKFTQKGNLLRHIKL
B17: 46L_47E_49E_50I_52G_53F_54G_55C_67L_, Q9UKT9 (peptide)
chain: LECEICGFGCTQKGNLLRHIKL
B18: 46F_47M_49D_50V_52G_53A_54Q_55F_67L_, Q9UKT9 (peptide)
chain: FMCDVCGAQFTQKGNLLRHIKL

Molecular target: T1, CRBN, Q96SW2
Test: log2 fold change of degron read counts, EGFP-low vs EGFP+ sorted cells (limma voom), compound-induced degradation; higher = more compound-induced degradation of the degron-EGFP fusion; degrons are variants of IKZF1/3 zinc finger 2; compound dose not given here
Details: Jurkat, 18 h
Experimental: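 Pooled library of 8380 IKZF3 ZF2 degron mutants (positions 146-167 varied within the IKZF3 130-189 degron; only the varied core is printed, flanks not printed) fused to EGFP with IRES-mCherry, lentivirally expressed in Jurkat cells. mCherry+ cells were treated with one IMiD compound for 18 h (dose not stated) and FACS-sorted into EGFP-low and EGFP+ populations. Degron sequences were counted by NGS, and log2FC (EGFP-low vs EGFP+) was estimated by limma voom over 3 biological replicates.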

[1] = compound: compound 19 (5-tert-butyl-thalidomide)
[2] = compound: compound 22 (5-morpholino-thalidomide)
[3] = compound: compound 33 (diphenyl IMiD analogue)
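Also: pooled lentiviral library of zinc finger degron-EGFP fusions in mCherry-positive Jurkat cells, FACS-sorted after compound exposure, with degron abundance counted by next-generation sequencing.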

Sequence	log2 fold change of degron read counts [1]	log2 fold change of degron read counts [2]	log2 fold change of degron read counts [3]	log2 fold change of degron read counts (compound: thalidomide)
B1	-2.39	-2.36	-0.295	-2.25
B2	-0.462	-0.661	0.241	1.1
B3	-0.146	-0.607	-2.1	0.295
B4	2.89	3.6	0.211	0.033
B5	0.448	0.585	-1.42	-1.6
B6	-0.856	0.623	-0.882	0.963
B7	3.5	3.15	0.549	-0.102
B8	-1.48	-1.88	0.0127	-0.773
B9	-1.59	-2.29	-1.43	-0.242
B10	1.49	-0.377	-1.65	-0.568
B11	0.864	-0.479	-1.77	-0.643
B12	3.21	3.28	0.5	-0.569
B13	-2.49	-1.9	-0.705	-2.14
B14	-2.74	-4.09	-1.55	-1.76
B15	-2.11	-2.37	-1.67	-1.19
B16	-2.87	-2.47	-2.42	-2.11
B17	-0.956	-2.31	-1.15	-0.202
B18	-1.67	-1.16	1.5	-0.932
